Experiment [1] addresses guinea pig Opioid, Kappa 1 Receptor (OpiateK), OPRK1 (gene 100135587) (UniProt P41144). Nature of the experiment: NVS_GPCR_gOpiateK: NovaScreen (NVS) G Protein-Coupled Receptor Assay for guinea pig Opioid, Kappa 1 Receptor (OpiateK) (AID 2283252).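 Also: radioligand displacement from kappa opioid receptor in guinea pig cerebellar membranes; active means reduced radioligand binding relative to DMSO.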 An outline of the steps:
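Signal is scintillation counts of filter-trapped radioligand bound to guinea pig cerebellar membrane receptor, measured 2 hours post-dosing. Activity is loss of binding versus DMSO, first at 25 uM in duplicate, then as concentration series for actives.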

The subject of experiment [2] is bovine Histamine 1 Receptor (H1), gene 281231. Nature of the experiment: NVS_GPCR_bH1: NovaScreen (NVS) G Protein-Coupled Receptor Assay for bovine Histamine 1 Receptor (H1) (AID 2283246). An outline of the steps: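 Radioligand displacement on bovine cerebellar membranes, 1 h after dosing, filter-based scintillation read-out; loss of signal vs DMSO. Duplicate single-concentration screen at 25 uM, then concentration-response up to 50 uM for hits.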

In experiment [3] the test system is guinea pig Leukotriene B4 Receptor (LTB4), gene 100379538. Briefly: NVS_GPCR_gLTB4: NovaScreen (NVS) G Protein-Coupled Receptor Assay for guinea pig Leukotriene B4 Receptor (LTB4) (AID 2283247). An outline of the steps:
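Radioligand displacement on guinea pig spleen membranes, filter-based scintillation counting 2 h after dosing. Primary duplicate single point at 25 uM; hits over threshold (e.g. 30% inhibition) run in concentration-response up to 50 uM, DMSO baseline.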

In experiment [4] the target is Adenosine receptor A1 (Bos taurus) (UniProt P28190). Nature of the experiment: NVS_GPCR_bAdoR_NonSelective: NovaScreen (NVS) G Protein-Coupled Receptor Assay for bovine Adenosine Receptor (AdoR), Non-selective Binding (AID 2283244). In outline: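 Bovine striatal membranes, radioligand displacement binding, 1 h after dosing, filter-based scintillation counting. Screened in duplicate at 25 uM, then concentration-response up to 50 uM; loss of specific binding relative to DMSO.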

The target in experiment [5] is human Serotonin, 5-Hydroxytryptamine Receptor 6 (5HT6), HTR6 (gene 3362) (UniProt P50406). Nature of the experiment: NVS_GPCR_h5HT6: NovaScreen (NVS) G Protein-Coupled Receptor Assay for human Serotonin, 5-Hydroxytryptamine Receptor 6 (5HT6) (AID 2283253). In outline:
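Radioligand binding to 5HT6 in HEK293-derived membranes, cell-free, 1 h after dosing; bound ligand measured by filter-based scintillation counting. Primary screen in duplicate at 25 uM; actives retested in concentration series.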

The nature of experiment [6]: NVS_GPCR_bNPY_NonSelective: NovaScreen (NVS) G Protein-Coupled Receptor Assay for bovine Neuropeptide Y (NPY) Receptor, Non-selective Binding (AID 2283245). An outline of the steps: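 Bovine hippocampal membranes incubated 1 hour with radioligand and test chemical. Bound ligand measured by filter-based scintillation counting. Single-concentration screen at 25 uM in duplicate, then concentration-response up to 50 uM.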

The test system of experiment [7] is guinea pig Muscarinic, Peripheral (Mperiperal) Receptor, Non-selective Binding, gene 100379235. Briefly: NVS_GPCR_gMPeripheral_NonSelective: NovaScreen (NVS) G Protein-Coupled Receptor Assay for guinea pig Muscarinic, Peripheral (Mperiperal) Receptor, Non-selective Binding (AID 2283250). An outline of the steps: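 Guinea pig bladder membranes, radioligand binding read 1 h after dosing by filter scintillation counting; loss of signal vs DMSO. Primary duplicate screen at 25 uM, then concentration-response up to 50 uM.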

Experiment [8] has as its target human Serotonin, 5-Hydroxytryptamine Receptor 5A (5HT5A), HTR5A (gene 3361) (UniProt P47898). Briefly: NVS_GPCR_h5HT5A: NovaScreen (NVS) G Protein-Coupled Receptor Assay for human Serotonin, 5-Hydroxytryptamine Receptor 5A (5HT5A) (AID 2283251). In outline:
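Cell-free radioligand displacement binding on HEK293-derived membrane protein, 1 h incubation, filter-based scintillation counting. Primary screen in duplicate at 25 uM, actives followed in concentration series; loss of signal fitted versus DMSO.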

Inconclusive results are not listed. Active and inactive are the calls of the source. The calls were made as follows: active = hit-call score of the fitted dose curve at least 0.9, where 1 is the maximum; inconclusive = response in the unintended direction; inactive = score below 0.9.

Chain of guinea pig Opioid, Kappa 1 Receptor (OpiateK), OPRK1 (gene 100135587) (P41144 whole entry, looked up): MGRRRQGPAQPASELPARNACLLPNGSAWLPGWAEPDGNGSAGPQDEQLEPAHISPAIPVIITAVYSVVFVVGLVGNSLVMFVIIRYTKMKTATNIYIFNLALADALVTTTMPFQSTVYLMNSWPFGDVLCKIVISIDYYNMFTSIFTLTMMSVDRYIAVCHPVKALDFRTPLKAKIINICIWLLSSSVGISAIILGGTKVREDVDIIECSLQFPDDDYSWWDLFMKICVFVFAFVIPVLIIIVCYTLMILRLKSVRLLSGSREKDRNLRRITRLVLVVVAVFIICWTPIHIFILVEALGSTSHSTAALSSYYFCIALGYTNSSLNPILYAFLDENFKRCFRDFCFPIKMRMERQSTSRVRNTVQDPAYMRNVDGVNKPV
Chain of Adenosine receptor A1 (Bos taurus) (P28190 whole entry, looked up): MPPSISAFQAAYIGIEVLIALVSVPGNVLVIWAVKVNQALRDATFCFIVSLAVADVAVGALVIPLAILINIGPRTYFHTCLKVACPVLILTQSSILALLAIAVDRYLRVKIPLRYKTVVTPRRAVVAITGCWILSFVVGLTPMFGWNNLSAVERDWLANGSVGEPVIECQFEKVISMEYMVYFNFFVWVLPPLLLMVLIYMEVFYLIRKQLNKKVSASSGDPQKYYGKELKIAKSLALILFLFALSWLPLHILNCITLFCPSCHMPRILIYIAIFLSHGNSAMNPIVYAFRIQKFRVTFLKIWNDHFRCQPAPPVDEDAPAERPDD
Chain of human Serotonin, 5-Hydroxytryptamine Receptor 6 (5HT6), HTR6 (gene 3362) (P50406 whole entry, looked up): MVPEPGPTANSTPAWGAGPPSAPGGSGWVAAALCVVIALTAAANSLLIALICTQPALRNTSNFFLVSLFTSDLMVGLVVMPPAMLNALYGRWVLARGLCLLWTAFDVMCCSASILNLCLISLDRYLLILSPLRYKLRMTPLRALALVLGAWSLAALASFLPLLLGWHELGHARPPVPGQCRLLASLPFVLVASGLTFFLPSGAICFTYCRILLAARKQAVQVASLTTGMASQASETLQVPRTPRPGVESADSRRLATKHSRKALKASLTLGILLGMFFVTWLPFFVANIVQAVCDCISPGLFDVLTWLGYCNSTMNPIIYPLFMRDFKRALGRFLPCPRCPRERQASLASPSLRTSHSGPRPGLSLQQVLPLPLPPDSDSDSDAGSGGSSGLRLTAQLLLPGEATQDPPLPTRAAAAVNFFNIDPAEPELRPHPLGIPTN
Chain of human Serotonin, 5-Hydroxytryptamine Receptor 5A (5HT5A), HTR5A (gene 3361) (P47898 whole entry, looked up): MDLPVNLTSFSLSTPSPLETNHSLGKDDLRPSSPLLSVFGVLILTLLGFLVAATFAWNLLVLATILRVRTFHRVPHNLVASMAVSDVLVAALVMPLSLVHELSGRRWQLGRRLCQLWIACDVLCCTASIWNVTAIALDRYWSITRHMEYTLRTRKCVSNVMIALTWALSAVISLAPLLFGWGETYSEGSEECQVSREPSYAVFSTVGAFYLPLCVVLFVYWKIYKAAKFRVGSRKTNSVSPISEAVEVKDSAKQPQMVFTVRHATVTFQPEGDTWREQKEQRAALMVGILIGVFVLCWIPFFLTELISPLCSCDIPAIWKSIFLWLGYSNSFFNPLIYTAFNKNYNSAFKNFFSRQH

For the molecule `CCCSC(=O)N(CCC)CCC`, the molecule was called inactive in experiment [1].
For the molecule `C[C@]12C=CC3=C4CCC(=O)C=C4CC[C@H]3[C@@H]1CC[C@@H]2O`, in experiment [2], the molecule was classed as inactive. In experiment [3], the AC50 was 2.88 µM (active).
On to `CCOc1cccc(C2(N3CCN(c4ccccc4)CC3)CCC(C)CC2)c1` (centres undefined), for which, in experiment [4], the molecule was called inactive.
Consider `CCCCCOC(=O)c1ccccc1C(=O)OCCCCC`, for which the call in experiment [1] and in experiment [5] was inactive.
`O=C(Nc1ccccc1)c1ccccc1I`: the result in experiment [6] was inactive.
As for `O=[N+]([O-])c1ccc(Oc2ccc(Cl)cc2Cl)cc1`, the molecule was called inactive in experiment [7] and in experiment [5].
Regarding `Cc1cc(N=Nc2ccccc2C)ccc1N`, the molecule was classed as inactive in experiment [2].
Regarding `Nc1ccc(N=Nc2ccccc2)cc1`, the AC50 in experiment [4] is 25 µM (active).
As for `CCCCCCCCn1sccc1=O`, in experiment [6], the result was inactive. The AC50 in experiment [8] was 26 µM (active); in experiment [1], 18.2 µM (active).

What is called AC50 is the concentration giving half of the maximal activity seen.

The record behind these values is PubChem BioAssay (EPA / NIEHS).
